Test results as given in PubChem BioAssay AID576 (NMMLSC, 2007).
The campaign covered roughly 24,000 compounds. About 150 (0.62%) were called active.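 How the source made its calls: active means fluorescence ratio above 2.44, which is 1 plus 3 SD of all ratios; inconclusive means signal too bright to measure linearly, ratio around 10 or more; inactive means fluorescence ratio below 2.44.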 The full list was thinned out, with actives kept by preference.

Assay: intrinsic compound fluorescence with Jurkat cells – cell-based, flow cytometry, artefact control for VLA-4 allosteric ligand project, primary screen (AID 576);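 further: green fluorescence of cells measured with 488 nm excitation and 530 nm emission; tested at 10 µM compound in the well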
Conditions: compound autofluorescence, hits give high values, 1 = vehicle-only cell background

Fluorescence ratio, inactive:
Cc1ccc(NC(=O)CCNS(=O)(=O)c2ccc3c(c2)oc(=O)n3C)cc1C 1.08
O=C(CN1CCN(CC(=O)Nc2ccc3c(c2)OCO3)CC1)Nc1ccc(F)cc1 0.97
O=S(=O)(O)CCN1CCOCC1 1.09
Cc1cc(NC(=O)CN2CCC(O)(c3cccc(F)c3)CC2)no1 1.02
CC(=O)c1c(N2CCOCC2)nc(=S)n(Cc2ccccc2)c1C 1.3
CCN(CC)CCCNC(=O)c1cc(-c2cccc(Cl)c2)on1 1.16
COc1ccc(N2C(=O)CCC(C(=O)N(C)C3CCCCC3)C2c2ccc(OC)c(OC)c2)cc1 (configuration not stated) 0.98
Cc1nc(SCC(=O)Nc2cc(C)on2)c2c3c(sc2n1)CCCC3 1.28
Cn1c(=O)n(C)c2cc(CNc3ccc(N4CCOCC4)c(C(=O)O)c3)ccc21 0.99
CC(C)NC(=O)CCCn1c(=S)[nH]c2cc3c(cc2c1=O)OCO3 1.14
COc1ccc(C2/C(=C(/O)c3ccccc3)C(=O)C(=O)N2c2ncccn2)cc1OC (configuration not stated) 0.98
Cc1nc2sc(C(c3ccco3)N3CCC4(CC3)OCCO4)c(O)n2n1 (configuration not stated) 1.05
CCOC(=O)CSc1nnc(CNC(=O)c2ccco2)n1-c1ccc(F)cc1 1
Cc1occc1C(=O)Nc1nnc(C2CCCCC2)s1 0.94
O=C1OC(NC(=O)c2ccccc2)C(N2CCOCC2)=C1Cl (configuration not stated) 1.07
CC(=O)N(CC1CCCO1)C1(C(=O)NC2CCCC2)CCCCC1 (configuration not stated) 0.95
CCOC(=O)N1CCC(NC(=O)CCc2cn(C)c3ccccc23)CC1 0.96
Cc1cc(N2C(=O)c3ccc(C(=O)NCc4ccccc4)cc3C2=O)no1 1.09
CC(C)C(=O)Nc1c(C(=O)c2ccc(F)cc2)oc2ccccc12 0.99
CCN1CCN(c2ncnc3c2oc2nc(C)c4c(c23)CC(C)(C)OC4)CC1 0.92
COc1ccc(-c2nc(CS(=O)CC(=O)NCc3cccnc3)c(C)o2)cc1OC (configuration not stated) 0.78
Cc1noc(C)c1S(=O)(=O)NCCc1ccc(S(N)(=O)=O)cc1 1.07
C=CCOC(=O)C1=C(C)OC(N)=C(C#N)C1c1ccc(F)cc1 (configuration not stated) 1.25
CCCNC(=O)C1CC(=O)N(c2ccc(OCC(=O)Nc3cccc(C)c3C)cc2)C1 (configuration not stated) 1.03
c1cc(-c2nn[nH]n2)ccc1CN1CCCCC1 1.02
COc1ccccc1N1CCN(Cc2nnnn2CCc2ccccc2)CC1 0.99
Cc1cc(NC(=O)c2cc(-c3cccs3)on2)nn1Cc1ccc(Cl)cc1 1.05
